This passage reports residual activity results from ChEMBL document CHEMBL2218924, “A broad activity screen in support of a chemogenomic map for kinase signalling research and drug discovery” (Biochem J, 2013).

As usually defined, the residual activity is the signal under treatment as a percentage of the control signal.

Experiment [1] concerns the target T1, Serine/threonine-protein kinase TBK1 (Homo sapiens) (UniProt Q9UHD2).
T1 sequence (whole entry): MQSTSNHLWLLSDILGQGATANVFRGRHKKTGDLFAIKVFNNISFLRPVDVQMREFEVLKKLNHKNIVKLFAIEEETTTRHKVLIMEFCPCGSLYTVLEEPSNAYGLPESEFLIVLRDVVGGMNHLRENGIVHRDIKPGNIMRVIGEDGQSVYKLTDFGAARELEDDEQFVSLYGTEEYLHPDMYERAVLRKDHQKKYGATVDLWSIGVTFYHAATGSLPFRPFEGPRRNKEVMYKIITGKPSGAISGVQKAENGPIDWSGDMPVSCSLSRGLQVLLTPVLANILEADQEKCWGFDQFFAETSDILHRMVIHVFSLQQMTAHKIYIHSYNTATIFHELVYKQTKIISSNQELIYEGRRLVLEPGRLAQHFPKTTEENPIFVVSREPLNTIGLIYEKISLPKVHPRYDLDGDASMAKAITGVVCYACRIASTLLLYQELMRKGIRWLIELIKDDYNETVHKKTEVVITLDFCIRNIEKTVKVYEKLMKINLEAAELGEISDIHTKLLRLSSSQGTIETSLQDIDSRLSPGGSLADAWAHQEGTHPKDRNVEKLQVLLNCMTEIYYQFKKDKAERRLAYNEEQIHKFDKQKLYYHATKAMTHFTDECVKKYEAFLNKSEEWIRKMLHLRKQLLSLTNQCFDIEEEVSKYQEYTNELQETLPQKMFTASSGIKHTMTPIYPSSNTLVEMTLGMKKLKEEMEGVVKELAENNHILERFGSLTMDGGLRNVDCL
To be noted: at 10 µM.

In experiment [2] the target is T2, TGF-beta receptor type-1 (Homo sapiens) (UniProt P36897).
T2 sequence (whole entry): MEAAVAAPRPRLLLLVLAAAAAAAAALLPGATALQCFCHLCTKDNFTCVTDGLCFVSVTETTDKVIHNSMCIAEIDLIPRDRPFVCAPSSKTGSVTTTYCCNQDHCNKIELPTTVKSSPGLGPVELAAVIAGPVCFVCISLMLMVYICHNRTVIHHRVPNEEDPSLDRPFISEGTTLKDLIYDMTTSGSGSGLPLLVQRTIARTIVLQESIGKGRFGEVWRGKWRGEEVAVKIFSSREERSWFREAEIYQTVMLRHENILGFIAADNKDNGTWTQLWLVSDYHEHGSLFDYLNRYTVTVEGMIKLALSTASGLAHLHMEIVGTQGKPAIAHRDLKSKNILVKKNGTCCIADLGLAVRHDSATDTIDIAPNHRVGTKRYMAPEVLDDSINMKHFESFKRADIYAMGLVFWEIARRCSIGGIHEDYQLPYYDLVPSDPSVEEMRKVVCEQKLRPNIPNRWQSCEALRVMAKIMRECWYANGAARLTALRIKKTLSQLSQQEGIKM
To be noted: at 1 µM.

For experiment [3], the target named is T2, TGF-beta receptor type-1 (Homo sapiens). To be noted: at 10 µM.
Experiment [4] has as its target Insulin-like growth factor 1 receptor (Homo sapiens) (UniProt P08069). To be noted: at 1 µM.
The target is the same in experiment [5]. The conditions noted are these: at 10 µM.
For experiment [6], the target named is T3, Inhibitor of nuclear factor kappa-B kinase subunit alpha (Homo sapiens) (UniProt O15111).
T3 sequence (whole entry): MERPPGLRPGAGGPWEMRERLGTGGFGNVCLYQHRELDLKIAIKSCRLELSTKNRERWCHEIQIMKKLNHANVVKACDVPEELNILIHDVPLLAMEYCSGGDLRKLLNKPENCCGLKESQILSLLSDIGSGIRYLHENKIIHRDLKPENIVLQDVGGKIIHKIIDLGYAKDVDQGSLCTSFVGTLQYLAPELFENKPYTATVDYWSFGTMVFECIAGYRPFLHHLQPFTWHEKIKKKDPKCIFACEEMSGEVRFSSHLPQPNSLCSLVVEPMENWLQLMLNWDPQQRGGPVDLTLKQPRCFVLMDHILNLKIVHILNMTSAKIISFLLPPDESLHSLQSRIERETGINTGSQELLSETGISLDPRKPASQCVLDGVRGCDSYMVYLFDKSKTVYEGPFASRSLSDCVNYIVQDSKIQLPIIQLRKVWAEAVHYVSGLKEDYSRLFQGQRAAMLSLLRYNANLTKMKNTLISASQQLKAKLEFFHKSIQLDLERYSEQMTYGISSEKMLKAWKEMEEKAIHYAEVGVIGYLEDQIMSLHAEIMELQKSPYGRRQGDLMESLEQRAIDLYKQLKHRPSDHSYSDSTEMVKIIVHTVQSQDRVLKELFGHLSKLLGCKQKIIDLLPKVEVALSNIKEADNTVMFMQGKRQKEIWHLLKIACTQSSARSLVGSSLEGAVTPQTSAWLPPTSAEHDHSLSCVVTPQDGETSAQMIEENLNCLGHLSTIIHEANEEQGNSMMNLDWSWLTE
To be noted: at 1 µM.

Experiment [7] deals with T3, Inhibitor of nuclear factor kappa-B kinase subunit alpha (Homo sapiens). The conditions noted are these: at 10 µM.
The target of experiment [8] is T4, Inhibitor of nuclear factor kappa-B kinase subunit beta (Homo sapiens) (UniProt O14920).
T4 sequence (whole entry): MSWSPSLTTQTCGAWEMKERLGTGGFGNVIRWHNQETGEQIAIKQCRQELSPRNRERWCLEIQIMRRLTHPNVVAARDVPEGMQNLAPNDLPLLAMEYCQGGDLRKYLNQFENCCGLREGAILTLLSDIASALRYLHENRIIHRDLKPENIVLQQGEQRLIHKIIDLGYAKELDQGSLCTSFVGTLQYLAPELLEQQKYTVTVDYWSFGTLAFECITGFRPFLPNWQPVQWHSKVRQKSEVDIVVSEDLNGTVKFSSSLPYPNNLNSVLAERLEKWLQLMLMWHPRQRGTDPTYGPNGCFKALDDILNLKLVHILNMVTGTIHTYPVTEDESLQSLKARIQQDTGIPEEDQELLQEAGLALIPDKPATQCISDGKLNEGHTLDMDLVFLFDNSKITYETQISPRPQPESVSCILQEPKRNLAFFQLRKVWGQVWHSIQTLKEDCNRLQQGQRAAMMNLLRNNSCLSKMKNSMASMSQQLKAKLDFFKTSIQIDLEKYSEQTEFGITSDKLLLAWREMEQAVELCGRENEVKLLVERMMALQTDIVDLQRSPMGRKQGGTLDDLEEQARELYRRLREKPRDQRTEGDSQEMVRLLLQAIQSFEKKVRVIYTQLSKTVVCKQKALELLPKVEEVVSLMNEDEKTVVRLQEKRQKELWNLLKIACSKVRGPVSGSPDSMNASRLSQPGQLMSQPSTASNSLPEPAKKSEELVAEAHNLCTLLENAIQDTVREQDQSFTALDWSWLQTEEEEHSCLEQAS
To be noted: at 1 µM.

Experiment [9] concerns the target T4, Inhibitor of nuclear factor kappa-B kinase subunit beta (Homo sapiens). To be noted: at 10 µM.
The target in experiment [10] is Insulin receptor (Homo sapiens) (UniProt P06213). The conditions noted are these: at 1 µM.
Sequence of Insulin receptor (Homo sapiens) (P06213 28-758 limits assumed): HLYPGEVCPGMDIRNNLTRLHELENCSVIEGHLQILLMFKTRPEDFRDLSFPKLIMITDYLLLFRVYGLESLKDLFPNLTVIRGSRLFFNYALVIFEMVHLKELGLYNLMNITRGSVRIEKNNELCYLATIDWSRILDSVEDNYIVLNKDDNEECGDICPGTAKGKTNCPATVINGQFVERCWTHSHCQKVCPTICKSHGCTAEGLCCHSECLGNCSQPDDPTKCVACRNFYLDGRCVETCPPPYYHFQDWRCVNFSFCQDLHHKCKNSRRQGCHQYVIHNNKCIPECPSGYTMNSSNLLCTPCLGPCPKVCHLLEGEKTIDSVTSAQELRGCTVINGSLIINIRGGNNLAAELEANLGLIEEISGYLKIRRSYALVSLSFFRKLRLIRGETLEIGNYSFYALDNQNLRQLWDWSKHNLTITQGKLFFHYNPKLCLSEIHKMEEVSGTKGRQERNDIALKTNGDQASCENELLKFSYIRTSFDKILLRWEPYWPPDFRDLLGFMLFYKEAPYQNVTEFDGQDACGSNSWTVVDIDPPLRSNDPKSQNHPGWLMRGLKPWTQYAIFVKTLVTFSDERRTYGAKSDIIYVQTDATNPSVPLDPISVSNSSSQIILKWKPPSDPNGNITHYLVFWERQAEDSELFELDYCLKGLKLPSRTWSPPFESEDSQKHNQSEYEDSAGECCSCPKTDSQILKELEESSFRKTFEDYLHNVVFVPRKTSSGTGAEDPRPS
Sequence of Insulin receptor (Homo sapiens) (P06213 763-1382 limits assumed): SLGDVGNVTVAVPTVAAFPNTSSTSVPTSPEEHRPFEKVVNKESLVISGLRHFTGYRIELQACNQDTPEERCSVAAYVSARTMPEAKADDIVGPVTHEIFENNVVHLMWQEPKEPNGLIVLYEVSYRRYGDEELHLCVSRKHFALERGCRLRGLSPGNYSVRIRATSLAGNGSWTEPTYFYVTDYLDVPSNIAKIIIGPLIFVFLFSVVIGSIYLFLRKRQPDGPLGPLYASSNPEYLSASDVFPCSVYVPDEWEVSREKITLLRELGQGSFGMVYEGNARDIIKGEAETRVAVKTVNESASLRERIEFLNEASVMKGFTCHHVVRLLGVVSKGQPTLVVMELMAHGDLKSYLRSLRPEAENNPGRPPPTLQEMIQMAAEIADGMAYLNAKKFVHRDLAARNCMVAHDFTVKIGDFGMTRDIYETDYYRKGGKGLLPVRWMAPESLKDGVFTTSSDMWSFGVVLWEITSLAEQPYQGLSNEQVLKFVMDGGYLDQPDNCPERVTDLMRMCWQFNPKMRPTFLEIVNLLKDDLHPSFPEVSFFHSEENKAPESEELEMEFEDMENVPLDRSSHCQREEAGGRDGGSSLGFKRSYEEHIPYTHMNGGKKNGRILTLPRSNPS

Sequence of Insulin-like growth factor 1 receptor (Homo sapiens) (P08069 31-736 limits assumed): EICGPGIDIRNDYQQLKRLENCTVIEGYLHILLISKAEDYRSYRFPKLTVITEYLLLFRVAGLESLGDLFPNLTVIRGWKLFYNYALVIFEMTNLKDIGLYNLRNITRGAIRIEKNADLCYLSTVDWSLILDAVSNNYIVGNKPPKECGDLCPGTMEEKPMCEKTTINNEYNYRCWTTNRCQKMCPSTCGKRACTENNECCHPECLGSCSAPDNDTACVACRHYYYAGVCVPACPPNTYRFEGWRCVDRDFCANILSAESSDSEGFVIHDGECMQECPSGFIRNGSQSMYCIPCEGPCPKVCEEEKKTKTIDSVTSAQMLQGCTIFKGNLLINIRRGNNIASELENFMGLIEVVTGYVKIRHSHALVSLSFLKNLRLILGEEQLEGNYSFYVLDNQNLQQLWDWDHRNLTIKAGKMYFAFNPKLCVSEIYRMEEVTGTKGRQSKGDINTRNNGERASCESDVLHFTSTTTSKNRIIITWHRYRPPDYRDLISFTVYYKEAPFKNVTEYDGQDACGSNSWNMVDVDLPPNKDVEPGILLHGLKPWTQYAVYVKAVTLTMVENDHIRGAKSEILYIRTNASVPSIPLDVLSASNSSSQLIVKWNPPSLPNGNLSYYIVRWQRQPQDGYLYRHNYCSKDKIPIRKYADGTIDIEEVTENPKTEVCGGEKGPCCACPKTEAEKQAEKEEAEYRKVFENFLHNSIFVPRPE
Sequence of Insulin-like growth factor 1 receptor (Homo sapiens) (P08069 741-1367 limits assumed): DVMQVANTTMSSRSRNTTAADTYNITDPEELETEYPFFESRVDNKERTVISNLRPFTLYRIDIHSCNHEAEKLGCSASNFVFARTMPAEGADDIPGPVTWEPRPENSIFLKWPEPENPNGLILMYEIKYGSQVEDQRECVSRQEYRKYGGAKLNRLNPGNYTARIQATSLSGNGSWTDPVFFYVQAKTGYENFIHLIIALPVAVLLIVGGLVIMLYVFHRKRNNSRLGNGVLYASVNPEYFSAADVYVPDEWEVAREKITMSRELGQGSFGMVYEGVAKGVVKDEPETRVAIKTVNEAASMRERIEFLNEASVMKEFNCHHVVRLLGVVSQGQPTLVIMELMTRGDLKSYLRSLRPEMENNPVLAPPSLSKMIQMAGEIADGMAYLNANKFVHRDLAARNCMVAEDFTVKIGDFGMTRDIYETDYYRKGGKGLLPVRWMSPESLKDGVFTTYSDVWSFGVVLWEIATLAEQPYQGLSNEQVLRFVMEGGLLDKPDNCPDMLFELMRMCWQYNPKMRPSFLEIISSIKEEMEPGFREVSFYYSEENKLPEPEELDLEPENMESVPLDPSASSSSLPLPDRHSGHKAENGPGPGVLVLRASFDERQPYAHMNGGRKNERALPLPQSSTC

For `CCOc1cc2ncnc(Nc3cccc(Br)c3)c2cc1OCC`, the residual activity stood at 33% in experiment [1]; 89% in experiment [2]; 81% in experiment [3]; 104% in [4]; 100% in experiment [5]; 108% in [6]. Further, the residual activity was 108% in experiment [7], 97% in [8], 82% in experiment [9] and 104% in [10].
